Among the data in paper PMC7862700, “An all-to-all approach to the identification of sequence-specific readers for epigenetic DNA modifications on cytosine” are binding signal values, retold here.

Holding throughout (assay): DAPPL (digital affinity profiling via proximity ligation, sequencing); 10 mM Tris-HCl pH 7.5, 50 mM NaCl, 1 mM DTT, 4% glycerol, room temperature, 30 min; GST-TFs on glutathione beads, 16-mer random dsDNA library, 0.1% formaldehyde crosslink after washing; high values mean tight binding
The target of one experiment is T1, FEV (Homo sapiens, UniProt Q99581 1-238).
T1 sequence: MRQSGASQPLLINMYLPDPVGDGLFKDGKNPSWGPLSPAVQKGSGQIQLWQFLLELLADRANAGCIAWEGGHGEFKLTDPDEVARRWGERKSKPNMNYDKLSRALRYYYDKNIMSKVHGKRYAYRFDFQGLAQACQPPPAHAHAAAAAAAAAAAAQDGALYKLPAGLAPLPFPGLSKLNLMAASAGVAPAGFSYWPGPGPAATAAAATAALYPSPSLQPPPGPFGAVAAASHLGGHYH
The following applies: protein: recombinant; tags: N-terminal GST; dsDNA, one strand shown. The gist of the method: (§1)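 Binding signal is defined as a hexamer's read frequency for one factor over its frequency for the tag-only sample. To obtain reads, GST-fused human transcription factors were expressed in yeast, captured on glutathione beads, barcoded with DNA and pooled with that sample. Pools met 200 nmole of a 16-mer random double-stranded DNA library in Tris/NaCl/DTT/glycerol buffer for 30 min at room temperature before washing, 0.1% formaldehyde crosslinking, proximity ligation (BsaI/T4 ligase, 1 h, 37 °C), PCR and Illumina NextSeq500 sequencing.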

The next experiment deals with ETV5 (Homo sapiens, UniProt P41161 1-510). The following applies: protein: recombinant; tags: N-terminal GST; dsDNA, one strand shown. In short, it runs like this: as §1
A further experiment deals with HSF1 (Homo sapiens, UniProt Q00613 1-529). The following applies: protein: recombinant; tags: N-terminal GST; chain copies: 3; dsDNA, one strand shown. In short, it runs like this: as §1
For a further experiment, the target named is T2, SPIC (Homo sapiens, UniProt Q8N5J4 1-248).
T2 sequence: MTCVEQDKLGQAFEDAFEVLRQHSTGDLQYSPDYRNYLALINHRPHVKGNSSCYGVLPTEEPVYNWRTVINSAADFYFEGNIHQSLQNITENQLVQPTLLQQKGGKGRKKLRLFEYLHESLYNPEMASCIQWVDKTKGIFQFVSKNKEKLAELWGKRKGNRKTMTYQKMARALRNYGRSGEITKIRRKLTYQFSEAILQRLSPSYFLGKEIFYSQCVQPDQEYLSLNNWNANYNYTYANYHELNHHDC
The note with it: protein: recombinant; tags: N-terminal GST; dsDNA, one strand shown. In short, it runs like this: as §1

For another experiment, the target named is ELF4 (Homo sapiens, UniProt Q99607 1-663). The following applies: protein: recombinant; tags: N-terminal GST; dsDNA, one strand shown. In short, it runs like this:
as §1

A further experiment has as its target T3, ELK4 (Homo sapiens, UniProt P28324-2 1-405).
T3 sequence: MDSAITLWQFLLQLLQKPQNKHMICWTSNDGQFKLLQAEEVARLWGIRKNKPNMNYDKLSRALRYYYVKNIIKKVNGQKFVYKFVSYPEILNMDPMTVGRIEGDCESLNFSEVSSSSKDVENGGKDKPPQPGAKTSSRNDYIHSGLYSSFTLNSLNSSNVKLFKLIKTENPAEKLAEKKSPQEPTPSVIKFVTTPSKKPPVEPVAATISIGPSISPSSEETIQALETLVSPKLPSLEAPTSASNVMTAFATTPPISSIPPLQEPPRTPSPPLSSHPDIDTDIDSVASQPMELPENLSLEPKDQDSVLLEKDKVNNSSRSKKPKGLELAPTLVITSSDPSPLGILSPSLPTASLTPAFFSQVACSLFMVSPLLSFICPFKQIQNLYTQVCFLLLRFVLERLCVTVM
The note with it: protein: recombinant; tags: N-terminal GST; dsDNA, one strand shown. The gist of the method: as §1

Another experiment concerns the target T4, ETV2 (Homo sapiens, UniProt O00321 1-342).
T4 sequence: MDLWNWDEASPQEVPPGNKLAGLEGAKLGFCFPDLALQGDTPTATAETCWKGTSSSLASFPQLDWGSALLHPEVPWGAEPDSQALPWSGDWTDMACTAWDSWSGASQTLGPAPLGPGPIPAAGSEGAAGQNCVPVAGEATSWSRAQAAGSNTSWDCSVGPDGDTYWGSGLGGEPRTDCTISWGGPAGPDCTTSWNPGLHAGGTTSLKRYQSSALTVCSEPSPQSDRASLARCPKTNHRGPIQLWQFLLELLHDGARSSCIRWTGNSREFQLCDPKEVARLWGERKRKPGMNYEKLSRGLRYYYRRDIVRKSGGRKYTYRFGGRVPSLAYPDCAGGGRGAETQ
The following applies: protein: recombinant; tags: N-terminal GST; dsDNA, one strand shown. The gist of the method:
as §1

The target of another experiment is T5, ELF3 (Homo sapiens, UniProt P78545 1-371).
T5 sequence: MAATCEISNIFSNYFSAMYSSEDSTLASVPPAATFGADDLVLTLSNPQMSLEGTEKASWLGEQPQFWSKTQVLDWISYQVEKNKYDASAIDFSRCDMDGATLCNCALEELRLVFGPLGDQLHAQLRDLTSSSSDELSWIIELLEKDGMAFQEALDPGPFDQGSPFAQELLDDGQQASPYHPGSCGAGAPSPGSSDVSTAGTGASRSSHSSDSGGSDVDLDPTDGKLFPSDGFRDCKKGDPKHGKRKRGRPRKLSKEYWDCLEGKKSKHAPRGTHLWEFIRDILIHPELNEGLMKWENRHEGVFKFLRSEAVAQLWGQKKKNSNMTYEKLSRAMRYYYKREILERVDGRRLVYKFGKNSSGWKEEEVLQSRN
The note with it: protein: recombinant; tags: N-terminal GST; dsDNA, one strand shown. The gist of the method: as §1

The next experiment concerns the target CRX (Homo sapiens, UniProt O43186 1-299). The note with it: protein: recombinant; tags: N-terminal GST; dsDNA, one strand shown. In short, it runs like this:
as §1

The target in a further experiment is ETV1 (Homo sapiens, UniProt P50549 1-477). The note with it: protein: recombinant; tags: N-terminal GST; dsDNA, one strand shown. In short, it runs like this: as §1
Another experiment concerns the target T6, ERF (Homo sapiens, UniProt P50548 1-548).
T6 sequence: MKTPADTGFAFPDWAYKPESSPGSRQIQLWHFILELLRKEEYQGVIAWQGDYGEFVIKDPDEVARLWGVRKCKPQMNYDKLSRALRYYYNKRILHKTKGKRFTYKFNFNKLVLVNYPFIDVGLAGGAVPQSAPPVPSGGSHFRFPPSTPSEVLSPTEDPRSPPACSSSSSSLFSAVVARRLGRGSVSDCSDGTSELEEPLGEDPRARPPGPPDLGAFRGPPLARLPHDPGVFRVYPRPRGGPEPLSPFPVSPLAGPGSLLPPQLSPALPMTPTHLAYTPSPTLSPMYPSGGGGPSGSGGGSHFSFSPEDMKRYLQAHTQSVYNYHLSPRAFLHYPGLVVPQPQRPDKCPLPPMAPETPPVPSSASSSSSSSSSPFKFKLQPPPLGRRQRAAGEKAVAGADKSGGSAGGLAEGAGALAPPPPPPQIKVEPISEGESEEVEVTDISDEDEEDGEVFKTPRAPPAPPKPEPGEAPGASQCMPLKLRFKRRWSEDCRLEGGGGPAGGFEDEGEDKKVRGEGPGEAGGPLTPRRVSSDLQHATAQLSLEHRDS
The following applies: protein: recombinant; tags: N-terminal GST; dsDNA, one strand shown. The gist of the method: as §1

The target in another experiment is T7, ETV3L (Homo sapiens, UniProt Q6ZN32 1-361).
T7 sequence: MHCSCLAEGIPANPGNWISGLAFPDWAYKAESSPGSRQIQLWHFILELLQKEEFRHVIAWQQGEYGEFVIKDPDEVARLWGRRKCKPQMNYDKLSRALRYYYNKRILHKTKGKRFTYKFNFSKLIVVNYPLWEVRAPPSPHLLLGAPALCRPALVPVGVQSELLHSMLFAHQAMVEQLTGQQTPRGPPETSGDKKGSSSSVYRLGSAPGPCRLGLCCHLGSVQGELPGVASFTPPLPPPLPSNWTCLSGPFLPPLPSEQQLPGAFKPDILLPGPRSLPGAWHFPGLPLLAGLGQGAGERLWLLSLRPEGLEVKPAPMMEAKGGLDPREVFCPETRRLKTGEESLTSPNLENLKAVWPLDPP
The following applies: protein: recombinant; tags: N-terminal GST; dsDNA, one strand shown. In short, it runs like this:
as §1

The target of a further experiment is T8, ETS2 (Homo sapiens, UniProt P15036 1-469).
T8 sequence: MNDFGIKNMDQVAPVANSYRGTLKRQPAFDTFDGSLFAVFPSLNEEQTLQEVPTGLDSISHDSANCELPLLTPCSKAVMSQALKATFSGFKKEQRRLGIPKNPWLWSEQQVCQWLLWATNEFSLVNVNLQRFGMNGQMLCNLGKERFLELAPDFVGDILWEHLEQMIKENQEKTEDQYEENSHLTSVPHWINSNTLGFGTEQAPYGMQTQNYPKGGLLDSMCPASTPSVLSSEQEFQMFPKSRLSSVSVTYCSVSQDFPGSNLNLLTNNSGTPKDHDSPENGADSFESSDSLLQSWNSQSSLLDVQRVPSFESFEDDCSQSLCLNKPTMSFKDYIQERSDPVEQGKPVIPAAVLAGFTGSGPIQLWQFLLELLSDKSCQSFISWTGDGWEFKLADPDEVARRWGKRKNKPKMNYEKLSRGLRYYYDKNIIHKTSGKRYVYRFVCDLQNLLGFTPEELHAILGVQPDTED
The note with it: protein: recombinant; tags: N-terminal GST; dsDNA, one strand shown. The gist of the method: as §1

In a further experiment the target is T9, SPDEF (Homo sapiens, UniProt O95238 1-335).
T9 sequence: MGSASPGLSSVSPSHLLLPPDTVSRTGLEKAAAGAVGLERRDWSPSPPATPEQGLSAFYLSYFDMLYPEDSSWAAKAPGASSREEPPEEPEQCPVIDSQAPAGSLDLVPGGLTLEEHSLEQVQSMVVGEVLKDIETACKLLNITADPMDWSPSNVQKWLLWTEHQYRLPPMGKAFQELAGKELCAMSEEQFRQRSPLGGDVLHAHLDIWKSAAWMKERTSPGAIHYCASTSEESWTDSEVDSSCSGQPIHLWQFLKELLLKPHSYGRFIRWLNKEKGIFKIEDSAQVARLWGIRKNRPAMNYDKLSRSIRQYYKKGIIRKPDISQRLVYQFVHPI
The following applies: protein: recombinant; tags: N-terminal GST; dsDNA, one strand shown. In short, it runs like this:
as §1

The target in a further experiment is T10, ETV7 (Homo sapiens, UniProt Q9Y603 1-341).
T10 sequence: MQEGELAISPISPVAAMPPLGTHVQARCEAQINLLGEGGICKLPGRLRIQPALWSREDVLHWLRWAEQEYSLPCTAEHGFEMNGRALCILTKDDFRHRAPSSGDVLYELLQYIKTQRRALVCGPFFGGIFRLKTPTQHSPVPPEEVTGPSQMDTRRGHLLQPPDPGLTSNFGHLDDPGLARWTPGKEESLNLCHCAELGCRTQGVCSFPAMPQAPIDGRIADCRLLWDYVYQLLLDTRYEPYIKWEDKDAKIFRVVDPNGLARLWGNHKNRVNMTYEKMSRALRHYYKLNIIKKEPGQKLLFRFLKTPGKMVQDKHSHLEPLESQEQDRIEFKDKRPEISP
The following applies: protein: recombinant; tags: N-terminal GST; dsDNA, one strand shown. The gist of the method:
as §1

Another experiment has as its target T11, ELF5 (Homo sapiens, UniProt Q9UKW6-2 1-255).
T11 sequence: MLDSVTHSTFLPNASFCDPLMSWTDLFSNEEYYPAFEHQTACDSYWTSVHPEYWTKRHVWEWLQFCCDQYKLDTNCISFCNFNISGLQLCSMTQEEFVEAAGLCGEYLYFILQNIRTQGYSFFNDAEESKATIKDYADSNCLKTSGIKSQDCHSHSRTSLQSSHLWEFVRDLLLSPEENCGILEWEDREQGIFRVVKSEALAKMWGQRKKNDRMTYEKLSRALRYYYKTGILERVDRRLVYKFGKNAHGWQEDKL
The following applies: protein: recombinant; tags: N-terminal GST; dsDNA, one strand shown. The gist of the method: as §1

For another experiment, the target named is T12, ETV3 (Homo sapiens, UniProt P41162-2 1-143).
T12 sequence: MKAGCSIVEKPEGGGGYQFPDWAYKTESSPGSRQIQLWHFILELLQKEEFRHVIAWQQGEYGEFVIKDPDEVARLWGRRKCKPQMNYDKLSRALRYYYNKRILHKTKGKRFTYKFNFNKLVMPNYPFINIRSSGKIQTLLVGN
The note with it: protein: recombinant; tags: N-terminal GST; dsDNA, one strand shown. The gist of the method: as §1

The target of a further experiment is ETV6 (Homo sapiens, UniProt P41212 1-452). The note with it: protein: recombinant; tags: N-terminal GST; dsDNA, one strand shown. The gist of the method: as §1
Sequence of ETV6 (P41212 whole entry): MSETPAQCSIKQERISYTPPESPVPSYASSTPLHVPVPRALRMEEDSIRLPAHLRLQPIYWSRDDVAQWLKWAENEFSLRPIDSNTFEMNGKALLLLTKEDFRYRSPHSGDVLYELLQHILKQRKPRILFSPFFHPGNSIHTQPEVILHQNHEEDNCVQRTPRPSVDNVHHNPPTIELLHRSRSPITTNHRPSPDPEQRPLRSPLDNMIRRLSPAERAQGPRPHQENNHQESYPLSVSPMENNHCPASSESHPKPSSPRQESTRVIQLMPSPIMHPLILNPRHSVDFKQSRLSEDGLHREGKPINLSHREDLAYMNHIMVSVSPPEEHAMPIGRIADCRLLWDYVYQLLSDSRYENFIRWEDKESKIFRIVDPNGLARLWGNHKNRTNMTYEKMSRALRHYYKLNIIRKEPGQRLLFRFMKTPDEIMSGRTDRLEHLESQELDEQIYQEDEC

Sequence of ETV1 (P50549 whole entry): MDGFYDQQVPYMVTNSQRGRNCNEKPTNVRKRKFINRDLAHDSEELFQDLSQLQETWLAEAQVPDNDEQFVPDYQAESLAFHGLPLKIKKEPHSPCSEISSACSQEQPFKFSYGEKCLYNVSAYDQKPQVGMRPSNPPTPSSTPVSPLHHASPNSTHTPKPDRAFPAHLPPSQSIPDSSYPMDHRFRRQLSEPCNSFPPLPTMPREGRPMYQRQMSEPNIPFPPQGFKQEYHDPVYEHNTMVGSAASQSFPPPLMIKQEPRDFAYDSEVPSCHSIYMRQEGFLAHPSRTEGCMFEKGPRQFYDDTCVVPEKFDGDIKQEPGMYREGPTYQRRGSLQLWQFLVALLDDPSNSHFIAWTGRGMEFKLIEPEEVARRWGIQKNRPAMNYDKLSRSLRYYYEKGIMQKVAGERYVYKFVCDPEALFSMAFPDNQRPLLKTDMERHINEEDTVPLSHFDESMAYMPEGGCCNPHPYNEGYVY
Sequence of ELF4 (Q99607 whole entry): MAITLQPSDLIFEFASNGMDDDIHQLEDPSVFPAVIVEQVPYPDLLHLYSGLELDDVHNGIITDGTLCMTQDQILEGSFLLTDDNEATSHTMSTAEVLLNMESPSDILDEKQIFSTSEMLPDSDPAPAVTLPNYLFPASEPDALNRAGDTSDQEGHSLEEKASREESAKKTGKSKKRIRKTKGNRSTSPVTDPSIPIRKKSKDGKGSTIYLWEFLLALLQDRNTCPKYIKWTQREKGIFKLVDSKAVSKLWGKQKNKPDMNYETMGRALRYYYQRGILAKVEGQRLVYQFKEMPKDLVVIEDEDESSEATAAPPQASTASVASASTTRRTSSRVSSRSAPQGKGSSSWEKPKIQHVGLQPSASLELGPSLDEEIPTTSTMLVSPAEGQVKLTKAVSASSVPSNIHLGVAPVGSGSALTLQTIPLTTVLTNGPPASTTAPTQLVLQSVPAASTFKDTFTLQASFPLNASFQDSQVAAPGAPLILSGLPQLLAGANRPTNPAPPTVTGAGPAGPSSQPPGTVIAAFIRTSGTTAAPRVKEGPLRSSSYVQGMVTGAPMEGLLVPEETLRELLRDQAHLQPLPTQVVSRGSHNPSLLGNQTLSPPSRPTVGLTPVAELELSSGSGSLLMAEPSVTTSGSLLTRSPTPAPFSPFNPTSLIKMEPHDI
Sequence of HSF1 (Q00613 whole entry): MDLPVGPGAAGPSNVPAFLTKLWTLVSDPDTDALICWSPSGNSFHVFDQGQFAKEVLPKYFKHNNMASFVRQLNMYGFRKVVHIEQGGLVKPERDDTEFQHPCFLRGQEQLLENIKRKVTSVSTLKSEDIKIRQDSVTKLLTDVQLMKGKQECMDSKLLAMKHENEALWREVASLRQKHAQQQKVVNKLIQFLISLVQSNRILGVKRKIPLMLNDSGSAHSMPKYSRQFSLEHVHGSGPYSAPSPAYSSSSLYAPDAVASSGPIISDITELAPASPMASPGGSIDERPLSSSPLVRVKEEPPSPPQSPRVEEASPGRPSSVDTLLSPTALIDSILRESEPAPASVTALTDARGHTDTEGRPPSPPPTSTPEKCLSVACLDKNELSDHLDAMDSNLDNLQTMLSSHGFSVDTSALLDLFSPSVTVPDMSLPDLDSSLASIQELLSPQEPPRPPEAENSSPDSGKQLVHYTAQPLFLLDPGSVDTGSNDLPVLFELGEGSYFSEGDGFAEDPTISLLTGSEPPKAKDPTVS
Sequence of ETV5 (P41161 whole entry): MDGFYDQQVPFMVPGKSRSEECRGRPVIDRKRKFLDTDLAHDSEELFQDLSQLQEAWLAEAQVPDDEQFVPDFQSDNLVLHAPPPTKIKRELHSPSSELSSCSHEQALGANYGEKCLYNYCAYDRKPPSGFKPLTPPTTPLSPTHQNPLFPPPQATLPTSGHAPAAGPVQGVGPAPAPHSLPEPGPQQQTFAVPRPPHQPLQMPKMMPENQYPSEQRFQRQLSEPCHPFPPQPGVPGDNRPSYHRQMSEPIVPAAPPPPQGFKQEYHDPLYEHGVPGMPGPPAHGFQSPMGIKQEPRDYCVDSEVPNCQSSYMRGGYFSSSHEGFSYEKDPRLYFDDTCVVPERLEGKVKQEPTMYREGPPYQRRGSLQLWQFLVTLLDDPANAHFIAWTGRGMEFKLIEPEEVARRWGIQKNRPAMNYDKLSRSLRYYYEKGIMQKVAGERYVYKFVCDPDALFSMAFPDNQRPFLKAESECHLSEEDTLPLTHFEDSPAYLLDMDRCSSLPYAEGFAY
Sequence of CRX (O43186 whole entry): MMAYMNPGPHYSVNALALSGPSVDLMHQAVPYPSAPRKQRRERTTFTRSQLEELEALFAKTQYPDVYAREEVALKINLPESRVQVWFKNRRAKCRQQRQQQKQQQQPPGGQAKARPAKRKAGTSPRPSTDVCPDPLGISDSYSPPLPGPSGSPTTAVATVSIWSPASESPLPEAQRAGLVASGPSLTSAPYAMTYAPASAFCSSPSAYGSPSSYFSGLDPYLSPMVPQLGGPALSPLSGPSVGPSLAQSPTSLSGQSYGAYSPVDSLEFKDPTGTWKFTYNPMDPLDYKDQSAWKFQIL

On to AACTAG, for which the binding signal in the experiment with FEV is 1.14 fold enrichment (6-mer frequency, TF over GST control); with ETV5, 1.15 fold enrichment (6-mer frequency, TF over GST control); with HSF1 it was 1.37 fold enrichment (6-mer frequency, TF over GST control); in the experiment with SPIC, 1.2 fold enrichment (6-mer frequency, TF over GST control); in the experiment with ELF4 it was 1.19 fold enrichment (6-mer frequency, TF over GST control); with ELK4, 1.02 fold enrichment (6-mer frequency, TF over GST control). Also, the binding signal is 1.35 fold enrichment (6-mer frequency, TF over GST control) in the experiment with ETV2; 1.1 fold enrichment (6-mer frequency, TF over GST control) in the experiment with ELF3; 1.11 fold enrichment (6-mer frequency, TF over GST control) in the experiment with CRX; 1.15 fold enrichment (6-mer frequency, TF over GST control) in the experiment with ETV1; 1.16 fold enrichment (6-mer frequency, TF over GST control) with ERF; 1.09 fold enrichment (6-mer frequency, TF over GST control) with ETV3L. In addition, the binding signal was 1.11 fold enrichment (6-mer frequency, TF over GST control) in the experiment with ETS2; 1.08 fold enrichment (6-mer frequency, TF over GST control) in the experiment with SPDEF; 1.1 fold enrichment (6-mer frequency, TF over GST control) with ETV7; 1.13 fold enrichment (6-mer frequency, TF over GST control) in the experiment with ELF5; 1.14 fold enrichment (6-mer frequency, TF over GST control) in the experiment with ETV3; 1.15 fold enrichment (6-mer frequency, TF over GST control) with ETV6.
